Potency and outcome data for eight compounds are collected here from PubChem BioAssay (Tox21).

A number with no mark means an inactive call. Results filed as inconclusive are left out. The source made the active and inactive calls. Unless noted, the call rests on the fitted dose curve.

Assay [1] can be described thus: Nuclear factor erythroid 2-related factor 2/antioxidant responsive element (Nrf2/ARE) small molecule agonists: qHTS cell viability counter screen in human keratinocytes (AID 1919968; active means well fitted curve in the direction sought with a large enough effect in the repeat runs; an effect the other way counts as inactive or inconclusive; further: nearly all actives have a fitted effect of over 55% in size). An outline of the steps:
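Fluorescence read-out from CellTiter-Fluor after 1 h at 37 C. Wells held HaCaT-derived ARE-luciferase reporter cells (1,500/well) treated 23 h with DMSO-dissolved compounds. Run in the same wells as the luciferase agonist read.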

Assay [2] is described as follows: Nuclear factor erythroid 2-related factor 2/antioxidant responsive element (Nrf2/ARE) small molecule agonists: luciferase reporter gene qHTS assay in human keratinocytes (AID 1919969). Further: nearly all actives have a fitted effect of over 35% in size. Further: potency means the concentration at half of the fitted maximal effect. A general note: In a reporter assay the amount or activity of a reporter protein is the signal.
Assay [3] addresses KiSS-1 receptor (Homo sapiens) (UniProt Q969F8). In words: Human kisspeptin (KISS1R) small molecule agonists, calcium flux assay in KISS1R-HEK293 cells (AID 1920064; active means well fitted curve in the direction sought with a large enough effect in the repeat runs; an effect the other way counts as inactive or inconclusive). An outline of the steps:
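Calcium flux read-out: kinetic fluorescence at Ex/Em=480/540, 1 s intervals over 3 min, after pin-tool compound addition to dye-loaded KISS1R-HEK293 cells. Fifteen concentrations, triplicates.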
(Calcium flux is commonly read through the fluorescence of an indicator in the cells.)

Assay [4] can be described thus: G protein-coupled receptor (GPCR) small molecule agonists, calcium flux assay: HEK293 wild type cell line counter screen (AID 1920065). In short, it runs like this:
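Agonist mode; 18 h seeding at 37 C, 1 h dye load at 37 C; compounds pinned from DMSO, ATP as positive control; kinetic fluorescence 480/540 nm, 3 min, 1 s reads; 15 concentrations, triplicate.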

Assay [5] in a line: p53 small molecule agonists, cell-based qHTS assay with human liver microsomes (AID 1963577).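 Further: p53 response element beta-lactamase reporter cells with liver microsomes plus NADPH.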 An outline of the steps: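 Steps: plate p53RE-bla cells, incubate 5 h at 37 C; add compound in DMSO; add microsomes (0.5 mg/mL final) and NADPH (0.5 mg/mL final); incubate 16 h at 37 C; add LiveBLAzer, 2 h RT; read fluorescence.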
A short description of assay [6]: p53 small molecule agonists, cell-based qHTS assay with rat liver microsomes (AID 1963578). In short, it runs like this:
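Metabolic activation is supplied by rat liver microsomes with NADPH (each 0.5 mg/mL final). p53RE-bla cells incubate with compound 16 h at 37 C; reporter activity is measured by LiveBLAzer fluorescence.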
On the technique in general: Quantitative high-throughput screening tests each substance at several concentrations.

Assay [7] in a line: p53 small molecule agonists, cell-based qHTS assay with human liver microsomes: qHTS cell viability counter screen (AID 1963579). Further: nearly all actives have a fitted effect of over 45% in size. In short, it runs like this:
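After the 460/530 nm beta-lactamase read, CellTiter-Glo was added to the same wells and luminescence measured after 30 min at room temperature, giving viability of p53RE-bla cells treated 16 h with compounds plus microsomes and NADPH.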

Assay [8] is described as follows: p53 small molecule agonists, cell-based qHTS assay with rat liver microsomes: qHTS cell viability counter screen (AID 1963580). Further: nearly all actives have a fitted effect of over 45% in size. In short, it runs like this:
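Cytotoxicity counter screen: intracellular ATP read by CellTiter-Glo luminescence in the p53 reporter wells. HCT-116 p53RE-bla cells were treated for 16 h at 37 C alongside rat liver microsomes and NADPH, each 0.5 mg/mL final.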

Assay [9] addresses 5-hydroxytryptamine receptor 2A (Homo sapiens) (UniProt P28223). In words: 5-hydroxytryptamine receptor 2A (HTR2A) small molecule agonists, cell-based qHTS assay (AID 1963587). Further: nearly all actives have a fitted effect of over 30% in size. In short, it runs like this: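 Kinetic calcium-flux fluorescence (2 min, 1 sec intervals) after compound addition in agonist mode. HTR2A-CHO cells were cultured 18 h, then dye-loaded 1 h at 37 C.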
Assay [10] addresses Muscarinic acetylcholine receptor M1 (Homo sapiens) (UniProt P11229). In words: Cholinergic receptor muscarinic 1 (CHRM1) small molecule antagonists, cell-based qHTS assay (AID 1963588). Further: nearly all actives have a fitted effect of over 40% in size. Further: potency means the concentration at half of the fitted maximal effect. An outline of the steps: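 Compounds were tested at 15 concentrations in three independent runs. Dye-loaded CHRM1-CHO cells were exposed 5 min at room temperature before stimulation by acetylcholine added at 50nM. Intracellular calcium was read kinetically on FDSS for 3 min.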

For assay [11] the target is unchanged. The assay is described as follows: Cholinergic receptor muscarinic 1 (CHRM1) small molecule agonists, cell-based qHTS assay (AID 1963589). Further: nearly all actives have a fitted effect of over 35% in size. An outline of the steps:
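Calcium flux read-out: kinetic fluorescence at 1 sec intervals after pin-tool compound addition to dye-loaded CHRM1-CHO cells (human M1). Agonist mode; 15 concentrations tested in triplicate independent runs.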

In assay [12] the target is Beta-2 adrenergic receptor (Homo sapiens) (UniProt P07550). The assay is described as follows: Adrenergic beta2 receptor (ADRB2) small molecule antagonists, cell-based qHTS assay (AID 1963592). Further: series mostly up to about 92 µM; nearly all actives have a fitted effect of over 50% in size. An outline of the steps: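 Assay format: CHO-ADRB2 cells, 18-20hr seeding at 37C/5% CO2, then compound plus 1nM isoproterenol agonist mix for 0.5hr RT. Homogeneous time-resolved fluorescence cAMP detection after 1hr, expressed as 665/615 nm ratio.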

The target of assay [13] is D(2) dopamine receptor (Homo sapiens) (UniProt P14416). The assay is described as follows: Dopamine D2 receptor (DRD2) small molecule agonists, cell-based qHTS assay (AID 1963594). Further: nearly all actives have a fitted effect of over 35% in size. In short, it runs like this:
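cAMP accumulation in DRD2-HEK293 cells measured by HTRF after 1 h detection; compounds added 10 min before NKH477 (200nM […]) forskolin-analogue stimulation, 30 min at room temperature, with Ro20-1724 present at 0.1 mM final.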

For assay [14] the target is unchanged. The assay is described as follows: Dopamine D2 receptor (DRD2) small molecule antagonists, cell-based qHTS assay (AID 1963595; active means well fitted inhibition curve with a large enough effect in the signal ratio in the repeat runs, with a control signal flat; the % refers to the signal ratio; further: potency means the concentration at half of the fitted maximal effect). In short, it runs like this:
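Human DRD2 antagonist qHTS measuring cAMP by HTRF. The cells are exposed to compound for 10 min, then to NKH477 (200 nM) and quinpirole (12 nM) for 30 min at RT, with Ro20-1724 (0.1 mM) present throughout.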

Assay [15] in a line: p53 small molecule agonists, cell-based qHTS assay: qHTS cell viability counter screen (AID 1963581). Further: nearly all actives have a fitted effect of over 45% in size. In short, it runs like this: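 Cytotoxicity read-out: ATP-based luminescence (CellTiter-Glo, 30 min RT) measured in the same wells as the p53 reporter assay, HCT-116 p53RE-bla cells, 16 h compound exposure at 37 C.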
Assay [16] can be described thus: p53 small molecule agonists, cell-based qHTS assay (AID 1963582; active means well fitted activation curve with a large enough effect in the signal ratio in the repeat runs, not every such curve was filed as active; the % refers to the signal ratio). In short, it runs like this:
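Fluorescence intensity read-out of a beta-lactamase reporter under a p53 response element. Cells were exposed to DMSO-dissolved compounds for 16 h at 37 C, then developed with FRET substrate for 2 h at RT.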

Assay [17] is described as follows: cAMP Responsive Elements (CRE) small molecule agonists, cell-based qHTS assay (AID 1963590). An outline of the steps: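 Beta-lactamase reporter readout: LiveBLAzer B/G FRET substrate, 2 h at room temperature, added after 3 h compound treatment of CRE-bla HEK 293T cells at 37 C/5% CO2.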
Assay [18] is described as follows: cAMP Responsive Elements (CRE) small molecule antagonists, cell-based qHTS assay (AID 1963591; active means well fitted inhibition curve with a large enough effect in the signal ratio in the repeat runs, not every such curve was filed as active; the % refers to the signal ratio). In short, it runs like this: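 HEK293T CRE-bla; 18 h preincubation; compound pin-transfer; NKH477 0.25 uM final, 3 h, 37 C; LiveBLAzer FRET substrate 2 h RT.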
The target in assay [19] is 5-hydroxytryptamine receptor 2A (Homo sapiens) (UniProt P28223). In words: 5-hydroxytryptamine receptor 2A (HTR2A) small molecule antagonists, cell-based qHTS assay (AID 1963586). Further: nearly all actives have a fitted effect of over 45% in size. An outline of the steps: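 CHO cells stably expressing human HTR2A were plated for 18 h at 37 C, then loaded with calcium dye for 1 h. Compounds were preincubated 5 min at room temperature before DOI (4 nM solution) was added. Kinetic fluorescence was read for 3 min.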
5-hydroxytryptamine receptor 2A (Homo sapiens), sequence (P28223 whole entry, looked up): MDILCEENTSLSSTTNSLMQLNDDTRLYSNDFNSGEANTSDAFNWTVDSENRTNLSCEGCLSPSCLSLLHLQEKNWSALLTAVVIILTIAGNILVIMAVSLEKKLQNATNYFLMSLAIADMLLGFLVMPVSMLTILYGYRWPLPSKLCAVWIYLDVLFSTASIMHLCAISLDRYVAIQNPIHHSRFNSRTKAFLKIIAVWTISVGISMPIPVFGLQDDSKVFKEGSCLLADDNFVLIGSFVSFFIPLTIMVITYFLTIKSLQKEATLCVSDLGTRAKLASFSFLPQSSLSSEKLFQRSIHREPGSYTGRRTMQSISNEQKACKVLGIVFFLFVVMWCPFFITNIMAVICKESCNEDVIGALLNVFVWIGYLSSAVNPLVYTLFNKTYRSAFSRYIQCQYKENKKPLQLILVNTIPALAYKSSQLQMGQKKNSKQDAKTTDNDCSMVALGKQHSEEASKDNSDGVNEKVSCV

Beta-2 adrenergic receptor (Homo sapiens), sequence (P07550 whole entry, looked up): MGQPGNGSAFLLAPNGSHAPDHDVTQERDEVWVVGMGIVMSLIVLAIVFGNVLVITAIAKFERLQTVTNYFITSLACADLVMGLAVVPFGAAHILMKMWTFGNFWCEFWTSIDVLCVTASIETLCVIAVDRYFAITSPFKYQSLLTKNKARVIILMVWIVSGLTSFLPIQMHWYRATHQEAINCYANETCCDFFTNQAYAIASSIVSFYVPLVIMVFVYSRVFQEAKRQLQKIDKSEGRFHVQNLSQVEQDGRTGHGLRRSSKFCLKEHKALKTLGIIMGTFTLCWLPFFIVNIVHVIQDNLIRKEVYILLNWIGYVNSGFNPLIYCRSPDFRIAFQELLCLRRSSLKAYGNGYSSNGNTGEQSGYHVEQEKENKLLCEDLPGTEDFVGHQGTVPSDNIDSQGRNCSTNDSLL
KiSS-1 receptor (Homo sapiens), sequence (Q969F8 whole entry, looked up): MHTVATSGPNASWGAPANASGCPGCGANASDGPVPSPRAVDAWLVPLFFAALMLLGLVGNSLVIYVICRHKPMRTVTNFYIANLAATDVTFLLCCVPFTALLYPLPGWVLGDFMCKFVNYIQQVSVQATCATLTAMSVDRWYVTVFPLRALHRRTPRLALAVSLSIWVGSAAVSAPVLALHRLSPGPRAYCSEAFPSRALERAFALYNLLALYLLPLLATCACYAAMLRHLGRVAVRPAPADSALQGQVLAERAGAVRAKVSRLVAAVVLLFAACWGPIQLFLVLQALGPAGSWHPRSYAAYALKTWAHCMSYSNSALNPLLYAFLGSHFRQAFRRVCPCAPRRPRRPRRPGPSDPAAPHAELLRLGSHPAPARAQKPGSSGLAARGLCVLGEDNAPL
D(2) dopamine receptor (Homo sapiens), sequence (P14416 whole entry, looked up): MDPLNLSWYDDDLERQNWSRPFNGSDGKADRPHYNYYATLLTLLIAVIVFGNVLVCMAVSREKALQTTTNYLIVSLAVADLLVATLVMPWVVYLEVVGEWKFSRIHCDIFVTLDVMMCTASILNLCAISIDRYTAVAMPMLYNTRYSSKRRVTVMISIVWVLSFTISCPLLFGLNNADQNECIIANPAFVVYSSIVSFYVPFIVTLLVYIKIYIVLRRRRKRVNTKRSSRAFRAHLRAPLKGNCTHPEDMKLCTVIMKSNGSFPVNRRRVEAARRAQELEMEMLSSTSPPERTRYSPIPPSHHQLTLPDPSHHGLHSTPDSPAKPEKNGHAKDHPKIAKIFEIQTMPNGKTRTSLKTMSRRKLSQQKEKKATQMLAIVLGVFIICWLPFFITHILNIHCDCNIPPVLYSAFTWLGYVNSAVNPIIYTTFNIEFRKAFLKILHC
Muscarinic acetylcholine receptor M1 (Homo sapiens), sequence (P11229 whole entry, looked up): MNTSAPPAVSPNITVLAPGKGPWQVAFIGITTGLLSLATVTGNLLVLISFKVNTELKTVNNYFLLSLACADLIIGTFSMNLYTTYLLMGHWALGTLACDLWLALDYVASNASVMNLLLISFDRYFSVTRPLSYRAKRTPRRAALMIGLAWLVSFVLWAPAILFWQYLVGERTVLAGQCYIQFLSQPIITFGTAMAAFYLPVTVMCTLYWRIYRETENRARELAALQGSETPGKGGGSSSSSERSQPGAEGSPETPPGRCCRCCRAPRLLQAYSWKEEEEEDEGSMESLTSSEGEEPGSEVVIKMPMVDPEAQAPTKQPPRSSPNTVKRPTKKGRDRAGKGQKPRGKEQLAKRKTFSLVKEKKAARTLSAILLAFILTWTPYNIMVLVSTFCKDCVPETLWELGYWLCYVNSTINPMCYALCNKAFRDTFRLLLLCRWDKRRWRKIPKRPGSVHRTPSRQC

Consider `Cc1c(Cl)cccc1Nc1ccccc1C(=O)O`, for which the Potency entry in assay [1], in assay [2], in assay [5], in assay [6], in assay [7] and in assay [8] was “inactive” in each case. Moreover, the Potency entry in assay [9], in [11], in assay [12], in [13] and in [14] was “inactive” in each case. The outcome in assay [3] and in [4] was inactive. Besides, the Potency in [10] is 4600 nM (active).
On to `C[N+]1(C)CCC(=C(c2ccccc2)c2ccccc2)CC1`, for which the Potency result in [1], in assay [2], in assay [5], in [6], in [7] and in assay [15] was “inactive” in each case. Moreover, the Potency entry in [16], in assay [9], in assay [11], in assay [17], in [18] and in assay [12] was “inactive” in each case. Also, in assay [14], the Potency result is “inactive”. In addition, the result in [3] and in assay [4] was inactive. Also, the Potency in [10] was 13 nM (active).
Take `Cc1ccc2c(c1[N+](=O)[O-])C(=O)c1ccccc1C2=O`: the Potency entry in assay [1], in assay [5], in assay [6], in [7], in [8] and in assay [15] was “inactive” in each case. Further, the Potency result in [19], in assay [9], in [10], in assay [11], in assay [18] and in assay [12] was “inactive” throughout. The Potency entry in assay [13] and in assay [14] was “inactive” throughout. Moreover, the Potency in assay [2] is 16900 nM (active). The result in [3] and in [4] was inactive.
As for `CCOc1nc2cccc(C(=O)O)c2n1Cc1ccc(-c2ccccc2-c2nn[nH]n2)cc1`, the Potency entry in [1], in assay [2], in assay [5], in [6], in assay [7] and in [8] was “inactive” throughout. Besides, the Potency result in assay [16], in assay [17], in [18], in assay [12] and in [13] was “inactive” throughout. Besides, the outcome in [3] and in assay [4] was inactive.
As for `Cc1nc(-c2ccc(OCC(C)C)c(C#N)c2)sc1C(=O)O`, the Potency result in [1], in [5], in [6], in [7], in [8] and in assay [15] was “inactive” in each case. Besides, the Potency entry in assay [19], in [9], in [10], in assay [11], in [13] and in assay [14] was “inactive” in each case. Moreover, in [2], the Potency was 53.1 nM (active). Besides, the outcome in [3] and in [4] was inactive.
Take `O=C1[C@H]2CCCC[C@H]2C(=O)N1CCCCN1CCN(c2nsc3ccccc23)CC1`: the Potency result in assay [1], in [2], in assay [5], in assay [6], in assay [8] and in assay [15] was “inactive” throughout. Moreover, the Potency entry in assay [16], in [9], in assay [11], in assay [12] and in assay [13] was “inactive” each time. For the same compound, the result in assay [3] and in assay [4] was inactive. Also, the Potency in assay [14] is 2.7 nM (active).
Consider `Oc1ccc(C(O)CNCCCCCCNCC(O)c2ccc(O)c(O)c2)cc1O` (stereo not given), for which the Potency entry in assay [1], in assay [2], in assay [5], in assay [6], in assay [8] and in [15] was “inactive” each time. Besides, the Potency result in assay [19], in [9], in assay [10], in assay [11], in [18] and in [12] was “inactive” each time. For the same compound, the Potency entry in assay [13] was “inactive”. The result in [3] and in assay [4] was inactive.
Regarding `CCC(CC)(CC(=O)Nc1cccc(/C=C/c2nc(C3CCC3)cs2)c1)C(=O)O`, the Potency entry in [1], in assay [2], in [5], in assay [6], in [8] and in assay [15] was “inactive” throughout. Besides, the Potency entry in assay [16], in [19], in [9], in assay [10], in assay [11] and in assay [12] was “inactive” in each case. Moreover, the Potency result in assay [13] and in assay [14] was “inactive” throughout. Also, the result in [3] and in assay [4] was inactive.
